Bioassay records: PubChem, National Center for Advancing Translational Sciences (NCATS)
A selection: hits, their analogues and other compounds. The true share with any hit is near 2.4%.
D2 PAM-1: positive allosteric modulators of human D2 dopamine receptor; 0.34% of 340,000 active; potentiation, % at 10 µM; HEK293 T-REx D2, calcium flux, EC20 dopamine potentiation;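 active = potentiation over 3 SD above the plate norm, cut at about 30% in these data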
Target sequence (P14416 whole entry, looked up): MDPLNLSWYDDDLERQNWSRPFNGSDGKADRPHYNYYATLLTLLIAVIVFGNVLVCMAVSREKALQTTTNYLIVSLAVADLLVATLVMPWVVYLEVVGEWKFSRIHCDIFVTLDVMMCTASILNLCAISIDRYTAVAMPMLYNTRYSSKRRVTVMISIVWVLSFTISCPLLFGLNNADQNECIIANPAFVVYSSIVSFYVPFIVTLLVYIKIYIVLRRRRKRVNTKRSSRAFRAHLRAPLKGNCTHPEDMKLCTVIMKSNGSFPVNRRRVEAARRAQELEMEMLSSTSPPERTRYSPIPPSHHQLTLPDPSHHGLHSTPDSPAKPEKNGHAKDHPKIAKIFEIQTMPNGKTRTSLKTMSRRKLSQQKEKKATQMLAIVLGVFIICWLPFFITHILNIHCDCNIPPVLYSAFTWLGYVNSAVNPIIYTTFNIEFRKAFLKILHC
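Tetracycline-induced HEK293 T-REx cells force-coupled to calcium signalling expressed D2; compounds were pin-added after a 10 s baseline, read kinetically 180 s, then an EC20 dopamine challenge followed with a further 180 s calcium read.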
D2 ag-1: activates the human D2 dopamine receptor | HEK293 T-REx D2 cells, calcium flux agonist mode | activation, % at 2 µM | 0.53% of 340,000 active | AID 485358;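 active = activation over 3 SD above normal in the single-dose calcium agonist read, cut at about 30% in these data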
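In this primary screen, compounds producing a positive calcium signal within 180 s of addition to tetracycline-induced, force-coupled HEK293 Trex D2 cells are flagged; cells are dye-loaded with a no-wash calcium kit beforehand.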
D2 antag: antagonists of human D2 dopamine receptor; AID 485344; HEK293 TREx D2 cells, calcium flux, dopamine EC80; P14416; 2% of 340,000 active; inhibition, % at 10 µM; in the data active = inhibition above about 30%; inactive = below that, where a call was filed
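Measurement of antagonist activity uses fluorescent calcium dye in inducible HEK293 T-REx D2 cells: 10 s baseline, compound addition with 180 s read, EC80 dopamine addition with a further 180 s read.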
D2 PAM-2: positive allosteric modulators of human D2 dopamine receptor | 0.23% of 360,000 active | DiscoveRx D2 beta-arrestin cells, luminescence, 90 min; 100% = 57 uM dopamine signal | potentiation, % (no concentration beside the values); in the data active = potentiation above about 50%
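PathHunter beta-arrestin assay in DiscoveRx D2 cells. Compounds were added with an EC20 of dopamine (50 nM final) for 90 min at 37 deg C. Luminescence was read 1 h after detection reagent, with 57 uM dopamine as the EC100 control.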
D2 ag-2: agonists of human D2 dopamine receptor (beta-arrestin). 0.084% of 360,000 active. P14416. AID 624465. activation, % (concentration not given with the values). DiscoveRx PathHunter D2 beta-arrestin, luminescence, 90 min; 100% = 57 uM dopamine signal; in the data active = activation above about 40%
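DiscoveRx PathHunter D2 beta-arrestin cells (2,100/well) attached overnight, then compound-stimulated 90 min at 37 C in HBSS/10 mM HEPES/0.1% Tween-20 buffer; beta-galactosidase complementation read by luminescence after 1 h at ambient temperature. Dopamine 57 uM final (EC100) as control.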
Large screens that a line does not name were inactive.

CC(C)(CN1CCN(Cc2ccccc2)CC1)NS(=O)(=O)c1ccc(Cl)cc1	D2 antag 43.6
CCOC(=O)c1c(C)[nH]c(N=Nc2ccccc2)c1C	D2 antag 67
COCCn1c(-c2ccccc2)nc(=S)c2c1CC(C)(C)OC2	D2 PAM-1 37
CN(CC(=O)Nc1cccc(C#N)c1)Cc1ccc(Cl)cc1	D2 antag 68.3
Cc1c(C(=O)N(Cc2ccccc2F)C2CCS(=O)(=O)C2)oc2ccc(F)cc12 (stereo unspecified)	none (no result: D2 antag, D2 PAM-2, D2 ag-2)
Nc1ncccc1OCc1cccc(C(F)(F)F)c1	D2 PAM-1 32
Cc1ccc(NC(=O)c2ccc(CN3CC(=O)N4CCCCC4C3=O)cc2)cc1C (stereo unspecified)	none (no result: D2 antag, D2 PAM-2, D2 ag-2)
O=c1c2c(nc3cc(-c4ccc(Br)cc4)[nH]n13)CCCC2	D2 antag 54
COc1ccc(CCNC(=O)[C@@H](NC(N)=O)C(C)C)cc1	D2 antag 50.1
CN(C(=S)Nc1cccnc1)c1ccc(O)cc1	D2 PAM-2 64 (no result: D2 PAM-1, D2 ag-1, D2 antag)
CC(=O)c1c(O)c2ccccc2n(C)c1=O	none
CC1=C(n2nnc([N+](=O)[O-])n2)C(c2cccnc2)C(C#N)=C(N)O1 (stereo unspecified)	D2 PAM-2 110.3, D2 ag-2 inconclusive
COC(=O)CN1C(c2ccc(OC)cc2)=Nc2ccc(Cl)cc2C1c1ccccc1 (stereo unspecified)	D2 antag 91.4
CC(C)CN(C(=O)Cn1nnc(-c2ccc(F)cc2)n1)C1CCS(=O)(=O)C1 (stereo unspecified)	D2 antag 55
COC(=O)c1ccc(OCC2c3cc(OC)c(OC)cc3CCN2C(=O)c2cccc(C)c2)cc1 (stereo unspecified)	none (no result: D2 antag, D2 PAM-2, D2 ag-2)
COC(=O)N/N=C\c1c(C)[nH]n(-c2ccccc2)c1=O	none
O=C(COC(=O)CC1CC2CCC1C2)Nc1cc([N+](=O)[O-])ccc1F (stereo unspecified)	D2 PAM-1 32
CCc1ccc(NC(=O)CC2C(=O)N(c3ccc(Cl)cc3)C(=O)N2Cc2ccco2)cc1 (stereo unspecified)	none (no result: D2 PAM-1, D2 antag, D2 PAM-2, D2 ag-2)
O=C(NCCCN1CCc2ccccc2C1)Nc1ccc(Br)cc1	D2 antag 31
CC(C)CC(OC(=O)c1nsc(Cl)c1Cl)C(=O)NC1CCCC1 (stereo unspecified)	D2 antag 69
CCOC(=O)C1(CCc2ccccc2)CCN(Cc2ccc(OC)cc2)CC1	none
Cc1ccc(CCNC(=O)c2ccc3c(c2)c(C)c(C)n3Cc2ccccc2)cc1	none (no result: D2 antag, D2 PAM-2, D2 ag-2)
Cc1cccc(-c2nc(CSc3nc4c(c(=O)[nH]3)CCC4)c(C)o2)c1	D2 antag 43
Cc1ccc(C(=O)NNC2=Nc3cccc4cccc2c34)cc1	D2 antag 71
NC(=O)COc1ccc(-c2noc(COc3ccc(Cl)cc3)n2)cc1	none (no result: D2 antag, D2 PAM-2, D2 ag-2)
O=C1C2CCCN2C(c2cccc(Br)c2)N1c1ccc(F)cc1 (stereo unspecified)	D2 antag 38
CCOc1ccc(CNC(=O)C2Cc3ccccc3N2C(=O)CC)cc1OC (stereo unspecified)	none (no result: D2 ag-1, D2 antag, D2 PAM-2, D2 ag-2)
O=C(C1=C(Nc2ccccc2)c2ccccc2S(=O)(=O)N1)c1ccccc1	D2 antag 40
Cc1ccc(Cn2c(CNS(=O)(=O)c3ccc(Cl)s3)nc3cccnc32)cc1	none (no result: D2 antag, D2 PAM-2, D2 ag-2)
Cc1cccc(NC(=O)c2sc3nc(-c4cc5ccc(O)cc5oc4=O)[nH]c(=O)c3c2C)c1	none (no result: D2 PAM-1, D2 antag, D2 PAM-2, D2 ag-2)
CCc1ccc2nc(N(CCCN(C)C)C(=O)c3ccc(S(=O)(=O)N4CCCc5ccccc54)cc3)sc2c1	none
Cc1ccc(OCC(=O)OC2=C(C(=O)c3ccccc3)N(C)S(=O)(=O)c3ccccc32)cc1	none (no result: D2 antag, D2 PAM-2, D2 ag-2)
Cn1c(C(=O)N2CCC(C(=O)N3CCN(Cc4ccc5c(c4)OCO5)CC3)CC2)cc2sccc21	none
COc1ccc(Cl)cc1NC(=O)c1noc2c1CCc1ccccc1-2	none (no result: D2 antag, D2 PAM-2, D2 ag-2)
CCN1CCN(C(c2ccc(SC)cc2)c2c(O)cc(C)n(CCOC)c2=O)CC1 (stereo unspecified)	none (no result: D2 antag, D2 PAM-2, D2 ag-2)
O=C(COC(=O)c1ccc([N+](=O)[O-])o1)NC1CCCC1	none (no result: D2 PAM-1, D2 ag-1, D2 antag)
CCOC(=O)N1CCN(CCC(=O)Nc2ccccc2OC)CC1	D2 antag 50.0
Cc1cccc(C)c1NCc1n[nH]c(=S)n1-c1ccccc1	D2 antag 51
COc1ccc(C(=O)NNC(=S)NC(=O)C(C)(C)C)cc1	D2 ag-1 92, D2 antag 62
Cc1cccc(CN2CCN(c3ccccn3)CC2)c1	D2 PAM-2 92, D2 ag-2 46 (no result: D2 PAM-1, D2 ag-1, D2 antag)
N/C(=N\OC(=O)c1cccc([N+](=O)[O-])c1)c1ccccn1	D2 ag-2 inconclusive
COc1ccccc1N1CCN(CC(O)COCc2cccs2)CC1 (stereo unspecified)	D2 antag 81
O=C(CS(=O)c1ccc(C(F)(F)F)cc1[N+](=O)[O-])Oc1ccccc1 (stereo unspecified)	D2 PAM-1 32.9
COc1ccc(-n2c(C)cc(C(=O)Cn3nc(C(=O)O)c4ccccc4c3=O)c2C)cc1	none
CC(=O)N1c2ccccc2CC1C(=O)N1CCN(c2cccc(Cl)c2)CC1 (stereo unspecified)	none (no result: D2 antag, D2 PAM-2, D2 ag-2)
COc1ccccc1CNS(=O)(=O)c1ccc2c(c1)oc(=O)n2C	none
COC(=O)c1ccc(OCC2c3cc(OC)c(OC)cc3CCN2C(=O)Cc2ccc(OC)cc2)cc1 (stereo unspecified)	none (no result: D2 antag, D2 PAM-2, D2 ag-2)
COc1ccc(N(C(=O)c2cccc(C)c2)S(=O)(=O)c2ccc3c(c2)n(C)c(=O)n3C)cc1	none (no result: D2 PAM-1, D2 antag, D2 PAM-2, D2 ag-2)
COc1ccc(NC(=O)CC2SC(N3CCOCC3)=NC2=O)cc1OC (stereo unspecified)	D2 antag 73
C[C@@H]1O[C@@H](Oc2c(-c3ccc(O)c(O)c3)oc3cc(O)cc(O)c3c2=O)[C@H](O)[C@H](O)[C@H]1O	none (no result: D2 PAM-1, D2 ag-1, D2 antag)
COc1ccc(NC(=O)c2ccccc2N(Cc2ccccc2)S(C)(=O)=O)cc1	none
COC(=O)C1=C(Cn2cnc3ccccc32)NC(=O)NC1c1cc(C)ccc1C (stereo unspecified)	D2 PAM-2 91, D2 ag-2 52
Cc1ccc(C(C(=O)NC2CCCCC2)N(CCCN2CCOCC2)C(=O)c2snc(C(N)=O)c2N)cc1 (stereo unspecified)	D2 antag 49
C=CCNC(=O)CC(=O)N/N=C/c1ccc(C(=O)OC)cc1	D2 antag 33.4
CCOc1ccc2cc(-c3nnc(Nc4ccccc4F)s3)c(=O)oc2c1	none (no result: D2 antag, D2 PAM-2, D2 ag-2)
CS(=O)(=O)N(CC(=O)Nc1ccc2c(c1)OCCO2)c1ccc2c(c1)OCO2	D2 PAM-1 48
Oc1ccccc1NCC(O)Cn1ccc2ccccc21 (stereo unspecified)	D2 PAM-2 58
Cc1cccc(OCc2cc(=O)n3c(-c4ccccc4)csc3n2)c1C	none (no result: D2 antag, D2 PAM-2, D2 ag-2)
CCN(CC)CC(=O)Nc1cc(N(C)C)nc2ccccc12	none
N#CC1=C(SCC(=O)NC2CC2)NC(=O)C(C#N)C12CCCCC2 (stereo unspecified)	none
COc1ccc(C/C(N)=N/OC(=O)c2cccc([N+](=O)[O-])c2)cc1	D2 PAM-2 51
CCCCC[n+]1ccn(C2=C([O-])c3ccccc3C(=O)/C2=N\S(=O)(=O)c2ccc(Cl)cc2)c1	none
O=C(COC(=O)c1cccnc1)Nc1cccc2ccccc12	D2 antag 32
CCCCCC(=O)Nc1cc(N(C)C)nc2ccccc12	D2 antag 35
COc1ccc(OC)c(NC(=O)c2cc(-c3ccc(C)cc3O)n[nH]2)c1	D2 antag 32
COc1ccc(N2CCN(CCCn3c(=S)[nH]c4ncccc4c3=O)CC2)cc1	none
